Usually residual activity stands for the signal under treatment as a percentage of the control signal.

The target in test [1] is T1, Serine/threonine-protein kinase Nek2 (Homo sapiens) (UniProt P51955).
T1 sequence (whole entry): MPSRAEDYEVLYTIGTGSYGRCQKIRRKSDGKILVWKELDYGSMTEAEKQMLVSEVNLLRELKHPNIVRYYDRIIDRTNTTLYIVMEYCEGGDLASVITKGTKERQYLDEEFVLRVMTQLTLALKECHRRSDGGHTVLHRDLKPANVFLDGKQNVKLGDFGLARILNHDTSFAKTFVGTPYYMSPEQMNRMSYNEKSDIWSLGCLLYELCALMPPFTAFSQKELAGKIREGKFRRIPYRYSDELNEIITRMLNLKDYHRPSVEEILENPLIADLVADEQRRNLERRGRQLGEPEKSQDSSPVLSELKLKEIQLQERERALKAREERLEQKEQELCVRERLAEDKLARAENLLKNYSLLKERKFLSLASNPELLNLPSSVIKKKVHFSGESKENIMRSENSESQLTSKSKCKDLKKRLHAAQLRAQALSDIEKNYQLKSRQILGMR
Conditions: at 10 µM.

The target in test [2] is Serine/threonine-protein kinase tousled-like 2 (Homo sapiens) (UniProt Q86UE8). The settings on record: at 10 µM.
Test [3] has as its target T2, Testis-specific serine/threonine-protein kinase 1 (Homo sapiens) (UniProt Q9BXA7).
T2 sequence (whole entry): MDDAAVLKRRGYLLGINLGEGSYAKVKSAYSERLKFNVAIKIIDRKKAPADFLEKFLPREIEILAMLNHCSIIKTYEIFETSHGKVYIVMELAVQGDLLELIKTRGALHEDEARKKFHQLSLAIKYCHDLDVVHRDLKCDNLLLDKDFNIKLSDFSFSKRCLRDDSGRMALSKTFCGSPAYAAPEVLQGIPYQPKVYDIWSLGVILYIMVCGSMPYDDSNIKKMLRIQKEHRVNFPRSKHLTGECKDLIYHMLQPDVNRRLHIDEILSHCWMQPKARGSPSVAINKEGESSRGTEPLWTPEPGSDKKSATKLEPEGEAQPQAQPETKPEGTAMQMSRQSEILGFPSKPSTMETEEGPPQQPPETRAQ
The settings on record: at 1 µM.

Test [4] addresses T2, Testis-specific serine/threonine-protein kinase 1 (Homo sapiens). Conditions: at 10 µM.
Test [5] concerns the target T3, Tyrosine-protein kinase Tec (Homo sapiens) (UniProt P42680).
T3 sequence (whole entry): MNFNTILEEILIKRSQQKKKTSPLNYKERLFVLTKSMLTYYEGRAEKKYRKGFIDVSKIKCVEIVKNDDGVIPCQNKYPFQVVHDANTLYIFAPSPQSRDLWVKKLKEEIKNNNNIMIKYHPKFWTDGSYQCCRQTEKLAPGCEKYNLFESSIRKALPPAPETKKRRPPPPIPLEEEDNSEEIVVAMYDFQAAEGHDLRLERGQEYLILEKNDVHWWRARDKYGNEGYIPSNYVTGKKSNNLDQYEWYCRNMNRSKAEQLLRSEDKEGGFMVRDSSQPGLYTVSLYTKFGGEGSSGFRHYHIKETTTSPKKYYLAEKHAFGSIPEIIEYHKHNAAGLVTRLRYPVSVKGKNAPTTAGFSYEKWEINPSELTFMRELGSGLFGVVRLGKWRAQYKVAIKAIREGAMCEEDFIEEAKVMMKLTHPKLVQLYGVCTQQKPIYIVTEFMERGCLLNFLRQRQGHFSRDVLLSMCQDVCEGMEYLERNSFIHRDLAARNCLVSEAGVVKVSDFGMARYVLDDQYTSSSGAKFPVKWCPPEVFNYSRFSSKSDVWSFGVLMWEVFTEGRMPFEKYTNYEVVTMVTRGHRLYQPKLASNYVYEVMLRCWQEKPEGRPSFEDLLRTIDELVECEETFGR
The settings on record: at 10 µM.

The target of test [6] is Angiopoietin-1 receptor (Homo sapiens) (UniProt Q02763). Conditions: at 10 µM.
For test [7], the target named is High affinity nerve growth factor receptor (Homo sapiens) (UniProt P04629). Conditions: at 1 µM.
Test [8] has the same target. The settings on record: at 10 µM.
Test [9] has as its target BDNF/NT-3 growth factors receptor (Homo sapiens) (UniProt Q16620). Conditions: at 1 µM.
The target is the same in test [10]. Conditions: at 10 µM.
Test [11] deals with T4, Tyrosine-protein kinase TXK (Homo sapiens) (UniProt P42681).
T4 sequence (whole entry): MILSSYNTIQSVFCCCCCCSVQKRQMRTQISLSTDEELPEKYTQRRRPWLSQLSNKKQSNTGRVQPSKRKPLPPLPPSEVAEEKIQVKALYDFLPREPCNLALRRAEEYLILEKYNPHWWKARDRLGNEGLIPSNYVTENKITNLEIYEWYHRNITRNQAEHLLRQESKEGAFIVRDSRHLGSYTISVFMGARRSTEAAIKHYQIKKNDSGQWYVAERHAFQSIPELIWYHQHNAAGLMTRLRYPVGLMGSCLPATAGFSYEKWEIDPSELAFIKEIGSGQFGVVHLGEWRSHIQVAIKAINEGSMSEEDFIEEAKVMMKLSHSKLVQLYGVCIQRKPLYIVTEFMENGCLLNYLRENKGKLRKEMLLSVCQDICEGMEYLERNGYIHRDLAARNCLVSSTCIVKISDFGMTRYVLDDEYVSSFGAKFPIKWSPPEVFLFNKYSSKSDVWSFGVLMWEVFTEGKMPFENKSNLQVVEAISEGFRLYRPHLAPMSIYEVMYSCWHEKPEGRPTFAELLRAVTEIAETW
The settings on record: at 1 µM.

Test [12] deals with T4, Tyrosine-protein kinase TXK (Homo sapiens). Conditions: at 10 µM.
In test [13] the target is T1, Serine/threonine-protein kinase Nek2 (Homo sapiens). Conditions: at 1 µM.
Test [14] concerns the target T5, Serine/threonine-protein kinase Nek3 (Homo sapiens) (UniProt P51956).
T5 sequence (whole entry): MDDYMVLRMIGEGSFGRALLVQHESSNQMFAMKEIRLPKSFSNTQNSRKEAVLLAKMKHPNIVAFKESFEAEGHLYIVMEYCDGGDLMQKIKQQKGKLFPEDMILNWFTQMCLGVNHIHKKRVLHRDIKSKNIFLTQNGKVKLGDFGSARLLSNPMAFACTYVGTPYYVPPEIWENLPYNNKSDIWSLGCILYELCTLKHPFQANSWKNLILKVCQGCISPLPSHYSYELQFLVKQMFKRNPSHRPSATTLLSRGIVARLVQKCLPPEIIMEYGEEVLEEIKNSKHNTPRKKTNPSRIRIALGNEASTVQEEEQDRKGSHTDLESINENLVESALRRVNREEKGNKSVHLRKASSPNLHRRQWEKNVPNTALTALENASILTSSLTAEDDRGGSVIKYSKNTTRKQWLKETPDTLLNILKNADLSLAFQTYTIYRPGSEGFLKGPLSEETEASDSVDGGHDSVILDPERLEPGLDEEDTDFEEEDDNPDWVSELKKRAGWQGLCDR
Conditions: at 1 µM.

Test [15] deals with T5, Serine/threonine-protein kinase Nek3 (Homo sapiens). The settings on record: at 10 µM.
Test [16] addresses Serine/threonine-protein kinase tousled-like 2 (Homo sapiens) (UniProt Q86UE8). The settings on record: at 1 µM.
The target in test [17] is T6, Testis-specific serine/threonine-protein kinase 2 (Homo sapiens) (UniProt Q96PF2).
T6 sequence (whole entry): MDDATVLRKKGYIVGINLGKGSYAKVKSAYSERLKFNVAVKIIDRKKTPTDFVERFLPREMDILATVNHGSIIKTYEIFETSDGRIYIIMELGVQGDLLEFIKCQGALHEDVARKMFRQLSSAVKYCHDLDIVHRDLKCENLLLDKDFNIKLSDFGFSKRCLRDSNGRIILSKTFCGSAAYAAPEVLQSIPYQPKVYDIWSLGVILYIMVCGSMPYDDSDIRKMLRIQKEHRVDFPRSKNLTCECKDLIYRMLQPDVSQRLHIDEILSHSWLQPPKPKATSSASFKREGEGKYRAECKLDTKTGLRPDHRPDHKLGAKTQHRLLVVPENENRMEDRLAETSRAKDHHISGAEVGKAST
Conditions: at 1 µM.

Test [18] has as its target T6, Testis-specific serine/threonine-protein kinase 2 (Homo sapiens). The settings on record: at 10 µM.
Test [19] concerns the target T3, Tyrosine-protein kinase Tec (Homo sapiens). Conditions: at 1 µM.
The target in test [20] is Angiopoietin-1 receptor (Homo sapiens) (UniProt Q02763). Conditions: at 1 µM.

High affinity nerve growth factor receptor (Homo sapiens), sequence (P04629 33-796 limits assumed): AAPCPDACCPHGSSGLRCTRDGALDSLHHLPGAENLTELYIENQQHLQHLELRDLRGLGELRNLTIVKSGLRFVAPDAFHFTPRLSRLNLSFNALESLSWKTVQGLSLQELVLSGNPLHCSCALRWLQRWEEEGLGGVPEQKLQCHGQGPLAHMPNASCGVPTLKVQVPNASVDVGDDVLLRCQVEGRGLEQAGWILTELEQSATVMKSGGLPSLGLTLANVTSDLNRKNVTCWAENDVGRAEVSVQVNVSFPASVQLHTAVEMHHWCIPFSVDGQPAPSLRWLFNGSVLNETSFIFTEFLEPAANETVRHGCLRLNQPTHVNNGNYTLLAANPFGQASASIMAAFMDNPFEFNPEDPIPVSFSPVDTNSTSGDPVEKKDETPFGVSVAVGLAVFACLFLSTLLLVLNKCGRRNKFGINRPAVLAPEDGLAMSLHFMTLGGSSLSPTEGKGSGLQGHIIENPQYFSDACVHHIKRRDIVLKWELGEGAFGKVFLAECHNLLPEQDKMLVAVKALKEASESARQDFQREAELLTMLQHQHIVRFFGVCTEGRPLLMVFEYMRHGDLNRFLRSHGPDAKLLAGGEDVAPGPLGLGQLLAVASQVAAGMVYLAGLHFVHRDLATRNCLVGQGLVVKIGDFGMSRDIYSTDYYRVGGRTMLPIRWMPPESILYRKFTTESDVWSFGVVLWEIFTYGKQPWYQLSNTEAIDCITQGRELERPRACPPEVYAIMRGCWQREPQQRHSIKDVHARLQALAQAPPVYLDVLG
BDNF/NT-3 growth factors receptor (Homo sapiens), sequence (Q16620 32-822 limits assumed): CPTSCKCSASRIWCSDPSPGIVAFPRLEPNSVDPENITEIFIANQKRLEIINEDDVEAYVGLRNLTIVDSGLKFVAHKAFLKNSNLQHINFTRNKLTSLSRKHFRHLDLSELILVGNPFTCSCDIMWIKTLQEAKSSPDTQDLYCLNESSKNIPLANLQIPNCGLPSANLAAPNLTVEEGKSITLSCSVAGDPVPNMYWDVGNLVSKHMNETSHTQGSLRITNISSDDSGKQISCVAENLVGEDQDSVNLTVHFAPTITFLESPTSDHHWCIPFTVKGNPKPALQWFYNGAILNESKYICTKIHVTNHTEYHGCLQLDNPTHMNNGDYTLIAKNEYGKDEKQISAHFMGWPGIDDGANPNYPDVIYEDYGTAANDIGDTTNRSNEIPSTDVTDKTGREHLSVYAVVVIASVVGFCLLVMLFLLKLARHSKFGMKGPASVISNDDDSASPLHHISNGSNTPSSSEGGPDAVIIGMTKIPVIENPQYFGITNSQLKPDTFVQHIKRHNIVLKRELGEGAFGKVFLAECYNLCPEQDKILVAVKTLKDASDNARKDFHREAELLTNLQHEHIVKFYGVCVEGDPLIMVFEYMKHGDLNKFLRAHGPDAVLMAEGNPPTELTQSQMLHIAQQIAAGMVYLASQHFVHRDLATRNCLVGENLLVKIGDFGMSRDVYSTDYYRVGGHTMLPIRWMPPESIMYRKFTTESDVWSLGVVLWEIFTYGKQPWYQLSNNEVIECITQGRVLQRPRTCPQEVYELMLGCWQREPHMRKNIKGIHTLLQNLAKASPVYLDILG
Serine/threonine-protein kinase tousled-like 2 (Homo sapiens), sequence (Q86UE8 whole entry, looked up): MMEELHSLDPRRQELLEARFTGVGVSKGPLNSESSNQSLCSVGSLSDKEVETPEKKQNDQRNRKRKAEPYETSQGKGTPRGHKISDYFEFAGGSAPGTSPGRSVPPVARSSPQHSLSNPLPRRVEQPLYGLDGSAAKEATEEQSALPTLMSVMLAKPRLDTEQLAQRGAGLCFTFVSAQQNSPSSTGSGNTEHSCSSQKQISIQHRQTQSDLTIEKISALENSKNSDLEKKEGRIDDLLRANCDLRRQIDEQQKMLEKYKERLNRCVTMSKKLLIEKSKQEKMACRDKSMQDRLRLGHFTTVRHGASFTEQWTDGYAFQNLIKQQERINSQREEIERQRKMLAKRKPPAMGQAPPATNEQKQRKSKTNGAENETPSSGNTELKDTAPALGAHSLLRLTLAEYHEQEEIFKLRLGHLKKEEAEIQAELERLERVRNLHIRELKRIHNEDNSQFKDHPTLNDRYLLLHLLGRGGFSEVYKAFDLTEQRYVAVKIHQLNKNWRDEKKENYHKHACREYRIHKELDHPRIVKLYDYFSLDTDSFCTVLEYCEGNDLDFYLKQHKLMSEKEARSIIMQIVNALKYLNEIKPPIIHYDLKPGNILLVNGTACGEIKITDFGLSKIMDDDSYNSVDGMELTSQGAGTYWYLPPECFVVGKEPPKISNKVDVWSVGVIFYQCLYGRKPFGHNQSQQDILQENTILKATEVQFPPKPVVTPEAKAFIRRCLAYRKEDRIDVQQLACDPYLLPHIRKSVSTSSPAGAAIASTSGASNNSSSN
Angiopoietin-1 receptor (Homo sapiens), sequence (Q02763 whole entry): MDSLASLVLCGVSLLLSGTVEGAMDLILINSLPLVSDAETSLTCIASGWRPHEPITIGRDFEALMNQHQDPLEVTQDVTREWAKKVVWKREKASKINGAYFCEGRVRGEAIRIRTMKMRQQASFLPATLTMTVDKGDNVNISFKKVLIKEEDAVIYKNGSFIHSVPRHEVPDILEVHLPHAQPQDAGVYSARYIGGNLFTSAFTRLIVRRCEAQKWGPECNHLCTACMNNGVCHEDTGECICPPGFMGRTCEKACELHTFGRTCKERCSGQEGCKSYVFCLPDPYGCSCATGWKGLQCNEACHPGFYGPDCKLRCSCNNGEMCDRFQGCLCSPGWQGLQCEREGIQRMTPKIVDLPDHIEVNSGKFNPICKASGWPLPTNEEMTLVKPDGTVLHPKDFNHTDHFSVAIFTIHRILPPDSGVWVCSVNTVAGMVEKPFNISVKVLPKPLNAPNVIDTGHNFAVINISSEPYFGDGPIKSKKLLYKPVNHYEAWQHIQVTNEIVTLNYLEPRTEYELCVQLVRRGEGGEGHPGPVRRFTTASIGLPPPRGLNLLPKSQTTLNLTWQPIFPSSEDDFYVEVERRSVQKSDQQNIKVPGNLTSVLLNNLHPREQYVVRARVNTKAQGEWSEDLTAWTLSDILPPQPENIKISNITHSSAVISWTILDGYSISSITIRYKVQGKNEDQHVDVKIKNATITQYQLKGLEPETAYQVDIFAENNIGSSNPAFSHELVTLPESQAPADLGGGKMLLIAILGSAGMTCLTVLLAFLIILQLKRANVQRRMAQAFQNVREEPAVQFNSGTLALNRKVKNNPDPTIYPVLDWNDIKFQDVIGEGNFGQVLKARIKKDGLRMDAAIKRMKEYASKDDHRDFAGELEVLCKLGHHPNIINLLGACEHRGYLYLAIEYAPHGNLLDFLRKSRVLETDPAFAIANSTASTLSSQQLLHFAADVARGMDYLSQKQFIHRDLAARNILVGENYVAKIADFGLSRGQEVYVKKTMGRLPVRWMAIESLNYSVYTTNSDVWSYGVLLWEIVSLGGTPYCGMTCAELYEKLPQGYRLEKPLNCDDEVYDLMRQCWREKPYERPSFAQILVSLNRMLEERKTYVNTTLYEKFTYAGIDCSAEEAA

Regarding `c1cc(-c2cnn3cc(-c4ccc(OCCN5CCCCC5)cc4)cnc23)ccn1`, the residual activity is 86% in test [1]; 74% in [2]; 76% in test [3]; 45% in test [4]; 75% in test [5]; 44% in test [6]. Moreover, the residual activity in test [7] was 28%; in test [8], 2%; in test [9], 61%; in test [10] it was 7%; in test [11], 44%; in test [12], 7%.

Turning to `CCn1cnc2c(Nc3cccc(Cl)c3)nc(N[C@@H]3CCCC[C@@H]3N)nc21`, the residual activity was determined as 98% in test [13]; 55% in test [1]; 75% in test [14]; 81% in [15]; 31% in test [16]; 4% in [2]. Moreover, the residual activity stood at 79% in test [3]; 40% in test [4]; 90% in [17]; 58% in test [18]; 39% in [19]; 7% in test [5]. For the same compound, the residual activity in test [20] was 83%; in test [6], 42%; in test [7], 12%; in test [8] it was 1%; in test [9], 15%; in [10] it was 0%. Also, the residual activity in test [11] came to 52%; in test [12] it was 10%.

With `Fc1ccc(-c2nc3n(c2-c2ccncc2)CCS3)cc1`, the residual activity in [17] stood at 85%.

Consider `Nc1ccc2ncnc(NCCc3ccc(Oc4ccccc4)cc3)c2c1`, for which the residual activity in [17] worked out at 106%.

Take `CN(C)c1ccc(/C=C2\C(=O)Nc3ccccc32)cc1`: in test [17], the residual activity worked out at 92%.

Turning to `C[S+]([O-])c1ccc(-c2nc(-c3ccc(F)cc3)c(-c3ccncc3)[nH]2)cc1` (centres undefined), the residual activity is 114% in test [13]; 118% in test [1]; 104% in [14]; 104% in [15]; 113% in [16]; 109% in [2]. For the same compound, the residual activity in [3] stood at 106%; in [4] it was 94%; in [17] it was 94%; in test [18] it was 100%; in test [19], 94%; in [5], 89%. In addition, the residual activity in [20] is 102%; in test [6], 62%; in [7], 121%; in [8], 115%; in [9], 94%; in test [10], 104%. For the same compound, the residual activity in [11] was determined as 77%; in test [12], 42%.

Consider `O=C(c1ccccc1)c1ccc(N2CCOCC2)cc1O`, for which, in [17], the residual activity stood at 87%.

Regarding `CC(C)[C@H](CO)Nc1nc(Nc2cccc(Cl)c2)c2ncn(C(C)C)c2n1`, the residual activity is 90% in [13]; 53% in [1]; 84% in [14]; 89% in test [15]; 100% in test [16]; 81% in test [2]. Also, the residual activity in test [3] worked out at 97%; in test [4] it was 72%; in [17], 94%; in test [18], 79%; in test [19] it was 63%; in test [5], 8%. Further, the residual activity in test [20] was determined as 99%; in test [6] it was 59%; in [7] it was 3%; in test [8] it was 1%; in test [9] it was 8%; in [10], 0%. In addition, the residual activity was found to be 66% in [11] and 16% in test [12].

Regarding `CCOC(=O)c1c(C)[nH]c(/C=C2\C(=O)Nc3ccccc32)c1C`, the residual activity in test [17] was found to be 90%.

With `O=c1c2ccccc2[nH]c(=S)n1CCN1CCC(=C(c2ccc(F)cc2)c2ccc(F)cc2)CC1`, in [17], the residual activity came to 96%.

Consider `CCCC(=O)Oc1ccc2[nH]c(C(=O)c3cc4ccccc4[nH]3)cc2c1`, for which, in test [17], the residual activity is 96%.

Turning to `O=C1Nc2ccc3ncsc3c2/C1=C/c1c[nH]cn1`, the residual activity is 64% in test [13]; 39% in test [1]; 102% in test [14]; 32% in [15]; 19% in test [16]; 3% in test [2]. The residual activity was 68% in test [3]; 31% in test [4]; 89% in test [17]; 86% in [18]; 91% in [19]; 42% in test [5]. Besides, the residual activity in [20] is 67%; in test [6], 22%; in test [7] it was 3%; in test [8] it was -1%; in test [9], 19%; in test [10] it was -11%. Moreover, the residual activity came out at 82% in [11] and 30% in test [12].

(Values after ChEMBL document CHEMBL2218924, “A broad activity screen in support of a chemogenomic map for kinase signalling research and drug discovery” (Biochem J, 2013).)
